Reference: PubChem BioAssay (NCATS)
Results filed as inconclusive are left out. A call without a number means that no potency is given here. Activity calls are given as the source filed them. Calls come from the whole dose curve; as a rule, active = well fitted inhibition curve with a large enough effect; inconclusive = small, poorly fitted or top-dose-only effect; inactive = flat fitted curve, though single readings scatter.

Legend:
Experiment in all cases: qHTS profiling for inhibitors of Plasmodium falciparum proliferation (AID 504749); note: nearly all actives have a fitted effect of over 60% in size
Conditions in all cases: P. falciparum in erythrocytes, SYBR Green DNA, 72 h; series mostly up to 28.7 µM
[1] = tested on: CP237
Summary of the method: (§1)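 Infected RBCs, 0.3% parasitemia/2.5% Hct final; cpd 72 h, 37 C, 5% CO2; lysis buffer with saponin/triton/SYBR Green I, o/n RT dark; FI 485/535; norm. to artemisinin (0.29 uM) and DMSO.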

[2] = tested on: CP238
Summary of the method: as §1

[3] = tested on: CP247
Summary of the method: as §1

[4] = tested on: CP250
Summary of the method: as §1

[5] = tested on: CP252
Summary of the method: as §1

[6] = tested on: CP256
Summary of the method: as §1

[7] = tested on: CP260
Summary of the method: as §1

[8] = tested on: CP262
Summary of the method: as §1

[9] = tested on: CP265
Summary of the method: as §1

[10] = tested on: CP266
Summary of the method: as §1

[11] = tested on: CP268
Summary of the method: as §1

[12] = tested on: CP269
Summary of the method: as §1

[13] = tested on: CP286
Summary of the method: as §1

[14] = tested on: CP291
Summary of the method: as §1

[15] = tested on: CP297
Summary of the method: as §1

[16] = tested on: CP305
Summary of the method: as §1

[17] = tested on: CP325
Summary of the method: as §1

[18] = tested on: CP329
Summary of the method: as §1

[19] = tested on: CP335
Summary of the method: as §1

[20] = tested on: CP315
Summary of the method: as §1
Potency is the fitted concentration of half-maximal effect.

Row | Structure (SMILES) | Potency [1] | Potency [2] | Potency [3] | Potency [4] | Potency [5] | Potency [6] | Potency [7] | Potency [8] | Potency [9] | Potency [10] | Potency [11] | Potency [12] | Potency [13] | Potency [14] | Potency [15] | Potency [16] | Potency [17] | Potency [18] | Potency [19] | Potency [20]
1 | CCOC(=O)Nc1ccc2c(c1)N(C(=O)CCN1CCOCC1)c1ccccc1S2 | inactive | inactive | inactive | inactive | inactive | inactive | inactive | inactive | inactive | inactive | inactive | inactive | inactive | inactive | inactive | inactive | inactive | inactive | inactive | –
2 | CCCCCCCCOc1ccc(C(=O)c2ccccc2)c(O)c1 | inactive | inactive | inactive | inactive | inactive | inactive | inactive | inactive | inactive | – | inactive | inactive | inactive | inactive | inactive | inactive | inactive | inactive | inactive | inactive
3 | Nc1ccc(S(=O)(=O)NCc2ccccc2)cc1 | inactive | inactive | inactive | inactive | inactive | inactive | inactive | inactive | inactive | inactive | inactive | inactive | inactive | inactive | inactive | inactive | inactive | inactive | inactive | inactive
4 | CCCCNc1ccc(C(=O)OCCOCCOCCOCCOCCOCCOCCOCCOCCOC)cc1 | inactive | inactive | inactive | inactive | inactive | inactive | inactive | inactive | inactive | inactive | inactive | inactive | inactive | inactive | inactive | inactive | inactive | inactive | inactive | –
5 | CCC(C(=O)OCCOCCN(CC)CC)c1ccccc1 (configuration not stated) | 11200 nM (active) | inactive | inactive | inactive | inactive | inactive | inactive | inactive | – | inactive | inactive | inactive | inactive | inactive | 15100 nM (active) | inactive | inactive | inactive | – | inactive
6 | CC(C)Cc1ccc(CC(=O)O)cc1 | inactive | inactive | inactive | inactive | inactive | inactive | inactive | inactive | inactive | inactive | inactive | inactive | inactive | inactive | inactive | inactive | inactive | inactive | inactive | –
7 | CCCCCCCCNC(C)C(O)c1ccc(SC(C)C)cc1 (configuration not stated) | 794 nM (active) | 794 nM (active) | 891 nM (active) | 891 nM (active) | 794 nM (active) | 1000 nM (active) | 355 nM (active) | 2130 nM (active) | 1120 nM (active) | 1690 nM (active) | 1510 nM (active) | 1510 nM (active) | 1000 nM (active) | 1900 nM (active) | – | 2690 nM (active) | 3010 nM (active) | 3010 nM (active) | 601 nM (active) | 3010 nM (active)
8 | CCOc1ccccc1C(N)=O | inactive | inactive | inactive | inactive | inactive | inactive | inactive | inactive | inactive | inactive | inactive | inactive | inactive | – | inactive | inactive | inactive | inactive | inactive | inactive
9 | O=C1C(CCS(=O)c2ccccc2)C(=O)N(c2ccccc2)N1c1ccccc1 (configuration not stated) | inactive | inactive | inactive | inactive | inactive | inactive | inactive | inactive | inactive | inactive | inactive | inactive | inactive | inactive | inactive | inactive | inactive | inactive | inactive | –
10 | COc1cc(C(=S)N2CCOCC2)ccc1O | inactive | inactive | inactive | inactive | inactive | inactive | inactive | inactive | inactive | – | inactive | inactive | inactive | inactive | inactive | inactive | inactive | inactive | inactive | inactive
11 | COc1ccc(CN(CCN(C)C)c2ncccn2)cc1 | 7080 nM (active) | inactive | inactive | inactive | inactive | inactive | inactive | inactive | inactive | – | inactive | inactive | inactive | inactive | inactive | inactive | inactive | inactive | inactive | inactive
12 | CCCCCCCCCCCCCC(=O)OC(C)C | inactive | inactive | inactive | inactive | inactive | inactive | inactive | inactive | inactive | inactive | inactive | inactive | inactive | inactive | – | inactive | inactive | inactive | inactive | inactive
13 | CNCCc1ccccn1 | inactive | inactive | inactive | inactive | inactive | inactive | inactive | inactive | inactive | inactive | inactive | inactive | inactive | inactive | – | inactive | inactive | inactive | inactive | inactive
14 | COc1cc(N)c(Cl)cc1C(=O)NC1CCN(Cc2ccccc2)CC1 | inactive | inactive | inactive | inactive | inactive | inactive | inactive | inactive | inactive | inactive | inactive | inactive | inactive | inactive | inactive | inactive | inactive | inactive | inactive | inactive
15 | CC(C)CCCC(C)N (configuration not stated) | inactive | inactive | inactive | inactive | inactive | inactive | inactive | inactive | inactive | inactive | inactive | inactive | inactive | inactive | inactive | inactive | inactive | inactive | inactive | inactive
